{
  "source": "PubChem BioAssay AID2061322",
  "about": "(National Center for Advancing Translational Sciences (NCATS), 2025)",
  "note": "Inconclusive results are not listed. Active and inactive are the calls of the source. Calls follow the shape of the dose curve; as a rule, active = well fitted inhibition curve with a large enough effect; inconclusive = small, poorly fitted or top-dose-only effect; inactive = flat fitted curve, though single readings scatter.",
  "data": [
    {"assay": "Identification of antibody-drug conjugate (ADC) payloads which are substrates of ATP-binding cassette drug efflux transporters: ABCG2-HEK293-R5 cell line with Ko143", "details": "ABCG2-HEK293-R5 with Ko143, CellTiter-Glo viability, 48 h", "excerpt": "Antibody-drug conjugates (ADCs) feature an antibody recognizing a specific protein joined to a potent toxic payload. Numerous antibody-drug conjugates have received FDA approval; however, clinical resistance arises. Resistance mechanisms include decreased expression or mutation of the antibody target, impaired payload release, or increased expression of ATP-binding cassette (ABC) efflux transporters associated with multidrug resistance. We therefore sought to characterize the interaction of ABC multidrug transporters with ADC payloads. We performed a high-throughput screen with 27 common ADC payloads using cells lines expressing ABC transporters P-glycoprotein (P-gp, encoded by ABCB1) or ABCG2 (encoded by ABCG2). Confirmatory assays were also performed using cells transfected to express P-gp, ABCG2, or MRP1 (encoded by ABCC1). Several commonly used ADC payloads were substrates of P-gp, including calicheamicin gamma1, monomethyl auristatin E, DM1, and DM4. All the pyrrolobenzodiazepines tested - SJG136, SGD-1882, SG2057, and SG3199 - were substrates of P-gp, ABCG2, and MRP1. […] These findings highlight the risk of transporter-mediated resistance with certain ADC payloads and underscore the importance of selecting payloads that evade ABC transporter recognition in future ADC development.\nHEK-293 cells were transfected with empty vector (pcDNA) or vector containing the human ABCB1 (MDR-19), ABCG2 (R-5), or ABCC1 gene (MRP1) and were maintained in EMEM with 2 mg/mL G418 added to maintain transporter expression. The HeLa derivative KB-3-1 and the P-gp overexpressing KB-8-5-11 subline were maintained in DMEM; KB-8-5-11 additionally received 100 ng/mL colchicine. H460 parental cells were obtained from the Division of Cancer Treatment and Diagnosis Tumor Repository, National Cancer Institute at Frederick, MD and were cultured in RPMI. The ABCG2 expressing subline H460 MX20 was generated by selecting H460 cells in 20 nM mitoxantrone. Media in all cases was supplemented with 10% FBS and 1% penicillin-streptomycin. We explored 27 common ADC payloads, in two orthogonal, paired cell line sets-a drug selected and transfected set for each transporter--to identify substrates of the ABC transporters P-gp and ABCG2. Compounds were sourced from Levena Biopharma (San Diego, CA), Selleck Chem (Houston, TX), ChemieTek (Indianapolis, IN), or Microsource Discovery Systems (Gaylordsville, CT). Screening was performed as previously described. Briefly, cells were plated at a density of 500 cells/well in 1536 well plates with compounds added using a 1536-head pin tool (Kalypsys, San Diego CA). Cells were incubated with cytotoxic drugs and processed with CellTiter Glo reagent (Promega, Madison, WI) to determine viability after 48 hours. P-gp substrates were identified by comparing compound activity between paired sets of low-expressing (sensitive) and over-expressing (resistant) cell lines.", "values": [
      {"smiles": "CC(C)(C)OC(=O)Nc1ccc2[nH]c(C(=O)N3C[C@@H](CCl)c4c3cc(O)c3ccccc43)cc2c1", "Potency": "30 nM (active)"},
      {"smiles": "COC(=O)c1cc2c3c(cc(O)c2[nH]1)N(C(=O)c1cc2cc(OC)c(OC)c(OC)c2[nH]1)CC3CCl", "note": "(stereo not given)", "Potency": "4.2 nM (active)"},
      {"smiles": "CCN(C(C)=O)[C@H]1CO[C@@H](O[C@H]2[C@H](O[C@H]3C#C/C=C\\C#C[C@]4(O)CC(=O)C(NC(=O)OC)=C3/C4=C\\CSSSC)O[C@H](C)[C@@H](NO[C@H]3C[C@H](O)[C@H](SC(=O)c4c(C)c(I)c(O[C@@H]5O[C@@H](C)[C@H](O)[C@@H](OC)[C@H]5O)c(OC)c4OC)[C@@H](C)O3)[C@@H]2O)C[C@@H]1OC", "Potency": "33.6 nM (active)"},
      {"smiles": "CN(C)CCOc1ccc2[nH]c(C(=O)N3C[C@@H](CCl)c4c3cc(O)c3ccccc43)cc2c1", "Potency": "1.9 nM (active)"},
      {"smiles": "CCN[C@H]1CO[C@@H](O[C@H]2[C@H](O[C@H]3C#C/C=C\\C#C[C@]4(O)CC(=O)C(NC(=O)OC)=C3/C4=C\\CSSSC)O[C@H](C)[C@@H](NO[C@H]3C[C@H](O)[C@H](SC(=O)c4c(C)c(I)c(O[C@@H]5O[C@@H](C)[C@H](O)[C@@H](OC)[C@H]5O)c(OC)c4OC)[C@@H](C)O3)[C@@H]2O)C[C@@H]1OC", "Potency": "3 nM (active)"}
    ]}
  ]
}
